Rows were chosen to be rich in hits. Some 10% of all compounds tested hit in one or more screens of this group.
GLA inh pH 4.5 – alpha-galactosidase A (human) inhibition, pH 4.5 | 230,000 tested, under 10 active | purified enzyme, 4-MU-alpha-Gal fluorescence, pH 4.5 | activity change, negative = inhibition, % at 105 µM;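 further: 0% = full activity with enzyme and -100% = basal without enzyme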
GLA spleen mod – alpha-galactosidase A (human) modulation; P06280; human spleen homogenate, 4MU-alpha-Gal fluorescence, 40 min; Potency, µM (series often up to 80 µM), inactives show at the top dose activity change, negative = inhibition, hits mostly inhibitors; 0.008% of 240,000 active; AID 2107;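 further: potency means the concentration at half of the fitted maximal effect; 0% = enzyme with vehicle and -100% = no enzyme basal signal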
Target sequence (P06280 32-429 limits assumed): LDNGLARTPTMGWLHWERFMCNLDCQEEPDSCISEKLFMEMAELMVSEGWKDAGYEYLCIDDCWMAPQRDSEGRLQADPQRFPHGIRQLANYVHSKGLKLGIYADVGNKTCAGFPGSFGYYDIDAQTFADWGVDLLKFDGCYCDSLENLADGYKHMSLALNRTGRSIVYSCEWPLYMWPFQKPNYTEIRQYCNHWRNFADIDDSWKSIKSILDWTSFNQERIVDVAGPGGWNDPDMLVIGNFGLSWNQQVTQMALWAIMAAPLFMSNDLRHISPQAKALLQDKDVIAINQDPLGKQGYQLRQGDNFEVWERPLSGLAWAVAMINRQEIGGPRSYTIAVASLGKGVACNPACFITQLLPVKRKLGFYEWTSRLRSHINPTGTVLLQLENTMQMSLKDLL
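Fluorogenic readout (Ex 365/Em 440 nm) of 4-methylumbelliferone released from 1 mM 4-MU-alpha-galactoside by spleen homogenate, 40 min at 37C, pH 5.0. Data normalized to no-enzyme and enzyme controls; Hill-equation AC50 from compound titrations.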
12-hLO inh – blocks human 12-lipoxygenase activity; P18054; purified 12-hLO, xylenol orange hydroperoxide absorbance; Potency, µM (series often up to 57.1 µM), without a hit: at the top dose activity change, negative = inhibition, most hits filed as inhibitors; 0.12% of 150,000 active; AID 1452; further: potency means the concentration at half of the fitted maximal effect; nearly all actives have a fitted effect of over 55% in size
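150 nM 12hLO, 25 mM Hepes pH 7.0 + 0.01% Triton X-100; cpd preinc 15 min RT; 40 uM arachidonic acid, 30 min RT; Fe-XO 30 min; A573/A405 ratio as read-out.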
HPGD block – HPGD (human) dehydrogenase inhibition; P15428; Potency, µM, for the others: at the top dose activity change, negative = inhibition, usual class: inhibitors; 4.3% of 150,000 active; AID 894; purified HPGD, NADH fluorescence kinetic, PGE2 substrate; active means well fitted inhibition curve with a large enough effect, not every such curve was filed as active; inconclusive means small, poorly fitted or top-dose-only effect, or another doubt; inactive means no such curve, though single readings can be large or run the other way; further: potency means the concentration at half of the fitted maximal effect
Target sequence (P15428 whole entry, looked up): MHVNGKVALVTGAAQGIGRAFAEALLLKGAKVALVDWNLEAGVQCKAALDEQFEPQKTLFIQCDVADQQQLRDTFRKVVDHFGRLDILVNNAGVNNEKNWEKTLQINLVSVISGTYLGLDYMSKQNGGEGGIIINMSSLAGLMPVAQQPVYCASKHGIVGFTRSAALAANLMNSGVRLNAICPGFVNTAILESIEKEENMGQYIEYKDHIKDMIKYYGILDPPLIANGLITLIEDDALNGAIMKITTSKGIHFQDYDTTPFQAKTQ
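20 nM HPGD preincubated 15 min at room temperature with compound in 50 mM Tris-HCl pH 8, 0.01% Tween 20. Started with 1 mM NAD+ and 30 uM prostaglandin E2; NADH fluorescence (360/450 nm) read 5 times over 30-s intervals, last minus first.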
PNC assembly inh – perinucleolar compartment assembly inhibition; PC3M PTB-GFP, PNC prevalence imaging, 16 h; active compounds read low; activity change (PNC), negative = inhibition, % at 10 µM; 3.1% of 140,000 active;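 active means readout at or below -70, meaning at least 70% loss of cells showing the perinucleolar compartment, a nuclear body marking cancer cells; inconclusive means readout between -30 and a set limit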;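 further: plate controls were DMSO wells for no effect and camptothecin positive control wells for full effect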
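PC3M cells stably expressing PTB-GFP, 750–1000 cells/well, treated 16 h at 37 °C with compound (23 nl of library stock), in duplicate. After paraformaldehyde fixation and Hoechst stain, imaged at 20x; PNC prevalence scored by image analysis.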
ALDH1A1 inh – blocks purified human ALDH1A1 activity. P00352. Purified ALDH1A1, NADH fluorescence, propionaldehyde substrate. Potency, µM (top dose mostly 75.3 µM), inactives show at the highest dose activity, negative = inhibition, actives largely listed as inhibitors. 7.3% of 220,000 active; active means well fitted inhibition curve with a large enough effect, not every such curve was filed as active; inconclusive means small, poorly fitted or top-dose-only effect, or another doubt; inactive means no such curve, though single readings can be large or run the other way;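 further: potency means the concentration at half of the fitted maximal effect; plate controls were no enzyme wells and a reference inhibitor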
Active calls of the source: *; u = inconclusive; x = no result given; [ ] = dose if it differs, or a comment. Unless noted, the call rests on the fitted dose curve; in most records, active means well fitted curve in the direction sought with a large enough effect; inconclusive means small, poorly fitted or top-dose-only effect, or another doubt; inactive means no such curve, though single readings can be large; an effect the other way counts as inactive or inconclusive. Unless noted, on the % scale 0 is the no-effect control and ±100 the full control effect.

SMILES	GLA inh pH 4.5	GLA spleen mod	12-hLO inh	HPGD block	PNC assembly inh	ALDH1A1 inh
COC(=O)c1ccc(-c2nc(O)c(C)s2)cc1	-2	-7%	x	x	x	20µM*
O=C(Cn1cnc2c(nnn2Cc2ccccc2)c1=O)c1ccccc1	-5	2%	0%	22µM*	-9	-16%
CSc1nsc(/C=C/Nc2ccc(C)c(C)c2)c1C#N	-4	14%	x	x	x	14µM*
O=C(NNC1CC(=O)N(c2ccccc2)C1=O)c1ccccc1Cl (stereo not given)	-3	1%	x	x	x	8%
COC(=O)[C@@H]1CC[C@H](C)[C@@H](c2ccc(C)cc2)N1C(=O)c1ccc(/C=N\OCC[C@@H]2C=C[C@H](OC(C)=O)[C@H](COC(C)=O)O2)cc1	x	-10%[17.5 µM]	x	x	x	-5%[13.5 µM]
COc1ccc(-c2csc(-c3[nH]cnc3N)n2)cc1	3	-2%	x	x	x	7.1µM*
COc1ccc(OCC(=O)NC(=S)NNC(=O)COc2ccc(Br)cc2Cl)cc1	5	-5%	x	x	x	11µM*
CCNc1nc2ccccc2[nH]1	5	4%	2%	-10%	-109*	5%
COc1ccc(CNc2cc(-c3ccoc3)ncn2)c(OC)c1	x	u	x	x	x	25µM*
Cc1ccccc1CSc1nc2c(c(=O)[nH]1)CCCC2	2	-4%	3%	4µM*	13	10%
CCCCCCn1nc(C(=O)OCC(=O)NC2CCS(=O)(=O)C2)c2ccccc2c1=O (stereo not given)	2	8%	x	x	x	u
COc1ccc(-c2csc(CCN3N=C(C)CC3=O)n2)cc1	7	7%	x	x	x	2µM*
O=C1CCC[C@H]1C(=O)Nc1ccc2ccccc2c1	x	x	2%[11.4 µM]	-7%	x	12%[13.5 µM]
O=C(Cn1cnc2c(nnn2Cc2ccc(F)cc2)c1=O)NCc1ccco1	2	5%	1%	16µM*	37	6%
C#CCCCO/N=C1/C[C@@H](O)[C@@H](O)[C@@H]2[C@@H]3C(=O)N(Cc4ccc5c(c4)OCO5)C(=O)[C@H]3CC[C@@H]12	x	8%[17.5 µM]	x	x	x	-3%[13.5 µM]
O=C(N/N=C/c1cccc([N+](=O)[O-])c1)C1CC(=O)N(c2ccc(Cl)cc2)C1 (stereo not given)	-3	-1%	-21%	-13%	-17	-5%
O=C(CC(c1ccccc1)c1ccccc1)NCCO	-6	-2%	-2%	-10%	-1	2%
Cc1nc([N+](=O)[O-])c(N2CCN(C)CC2)n1Cc1ccccc1	-20	2%	7%	-13%	-88*	3%
COc1cc(C(=O)NCc2ccccc2)cc(Br)c1OC	5	0%	-2%	22µM*	u	3%
Nc1nc2ccccc2[nH]1	x	9%	0%	-11%	x	20µM*
COC(=O)C1C[C@@H]2C3=C(C(=O)[C@@](C)(NC(=O)c4ccccc4)C3[C@H](C(=O)OC)C1)[C@H](C)n1c(=O)n(-c3ccccc3)c(=O)n12 (stereo not given in full)	x	12%	x	x	x	x
O=C(NC1CCCCCC1)C(=S)NCc1ccccc1	2	4%	x	x	x	25µM*
CCCC(c1nnnn1Cc1ccco1)N1CCC(C(N)=O)CC1 (stereo not given)	4	5%	0%	3%	-26	3.5µM*
NC(C(=O)N[C@@H]1C(=O)N2C(C(=O)O)=C(Cl)CS[C@H]12)c1ccccc1 (stereo not given in full)	2	4%	x	-26%	x	u
COc1ccc(CCN2CC34C=CC(O3)C(C(=O)NCc3ccccc3)C4C2=O)cc1OC (stereo not given)	-1	0%	-2%	10µM*	5	-6%
SMILES	GLA inh pH 4.5	GLA spleen mod	12-hLO inh	HPGD block	PNC assembly inh	ALDH1A1 inh
Cc1ccc(-c2c(C3C4C=CCC(C)C4C(=O)N3Cc3ccccc3)ccc3ccccc23)cc1 (stereo not given)	x	-18%	x	x	x	x
Cc1cc(C)n2c(SCC(=O)Nc3c(C)n(C)n(-c4ccccc4)c3=O)nnc2n1	14	-2%	1%	-8%	u	15%
Cc1cc(C)n(-c2nc(C)nc3c2cnn3-c2ccccc2)n1	4	-1%	3%	u	-96*	1%
COc1cc(C(=S)N2CCOCC2)cc(OC)c1OC(=O)Cc1ccc(F)cc1	-5	1%	-2%	16µM*	-5	28µM*
CCOCCn1cnc2sc(C(=O)Nc3nc(C)c(C(=O)OCC)s3)c(C)c2c1=O	-5	0%	-2%	-11%	-82*	1%
CCCCNC(=S)NNC(=O)c1cccnc1	-1	-5%	-1%	-8%	-87*	5%
O=C(Nc1nnc(CSCc2ccc(F)cc2)s1)c1ccc([N+](=O)[O-])cc1	-7	2%	1%	u	-96*	u
COc1ccc(C(=O)NNC(=O)Cc2ccc(-c3ccccc3)cc2)cc1OC	-5	2%	-1%	-19%	14	14%
Cc1cccc(C#N)c1NC1=CC(=O)CC(C)(C)C1	3	3%	0%	-14%	22	7.9µM*
CCN1C(=O)[C@H]2[C@H]3[C@H](O)[C@H](O)C/C(=N/OC[C@@H](O)[C@H]4O[C@H]5OC(C)(C)O[C@H]5[C@@H]4O)[C@@H]3CC[C@@H]2C1=O	x	-11%[17.5 µM]	x	x	x	14%[13.5 µM]
O=c1/c(=C\c2ccc(O)cc2)sc2nc(-c3ccccc3)c(-c3ccccc3)n12	9	5%	x	x	x	x
Cc1ccc(C(=O)Nc2ccccc2N2CCOCC2)c(C)c1	x	x	0%	-7%	x	13%
O=S(=O)(N/N=C1/CC(c2ccccc2)Oc2ccccc21)c1ccc(Br)cc1 (stereo not given)	-16	-8%	-16%	-18%	u	22µM*
COc1ccccc1N1C(=O)CC(Sc2ccccc2N)C1=O (stereo not given)	-3	5%	x	x	x	x
